Reference: PubChem BioAssay AID1159580 (chemical genetic matrix, 2015)
Several values for one entry are separate records, joined by “and”; a condition that tells them apart may be missing. Equal entries are not always repeated. Screen size: about 5,500 compounds; about 2,000 (36%) were called active. About 18% were inconclusive and are not listed. Rule as the data show it: active = normalized growth mostly below about 0.91 (no sharp cut-off); inconclusive = no clear call, values can overlap the other calls; inactive = mostly above about 0.92. The list shows a part of the results.

Assay: chemical genetic growth profiling, strain panel (AID 1159580);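 also: tested at 20 µM; growth read once vehicle control cultures reached saturation at 30 °C; 1 = growth at the plate median or of vehicle wells; lower values mean less growth of the strain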
Settings: S. cerevisiae deletion strains, growth OD

Measured: normalized growth

CC(=O)Nc1ccc(OC(=O)c2ccccc2O)cc1
active: locus YBR009C, strain hhf1, stronger effect = lower value 0.862 | locus YBR021W, strain FUR4, stronger effect = lower value 0.807 | locus YBR023C, strain chs3, stronger effect = lower value 0.908 | locus YCL011C, strain gbp2, stronger effect = lower value 0.87 | locus YCL016C, strain dcc1, stronger effect = lower value 0.91 | locus YCL061C, strain MRC1, stronger effect = lower value 0.917 | locus YCL069W, strain vba3, stronger effect = lower value 0.908 | locus YDL134C, strain PPH21, stronger effect = lower value 0.878 | locus YDR159W, strain sac3, stronger effect = lower value 0.842 | locus YDR195W, strain ref2 1.15 [resistant] | locus YDR392W, strain spt3, stronger effect = lower value 0.712 | locus YDR502C, strain sam2, stronger effect = lower value 0.913 | locus YER155C, strain BEM2 (second series), stronger effect = lower value 0.765 | locus YER167W, strain BCK2, stronger effect = lower value 0.873 | locus YGL240W, strain doc1, stronger effect = lower value 0.882 | locus YGL253W, strain hxk2, stronger effect = lower value 0.879 | locus YGR078C, strain PAC10, stronger effect = lower value 0.848 | locus YGR135W, strain pre9, stronger effect = lower value 0.847 | locus YGR252W, strain gcn5, stronger effect = lower value 0.608 | locus YHR142W, strain chs7, stronger effect = lower value 0.803 | locus YJL164C, strain tpk1, stronger effect = lower value 0.897 | locus YJR043C, strain POL32, stronger effect = lower value 0.754
0.738 (active) and 0.924 (inactive): locus YJL095W, strain BCK1, stronger effect = lower value
inactive: locus YAL021C, strain ccr4, stronger effect = lower value 1 | locus YAL026C, strain drs2, stronger effect = lower value 0.949 | locus YAL030W, strain snc1, stronger effect = lower value 0.994 | locus YBL061C, strain skt5, stronger effect = lower value 0.972 | locus YBR171W, strain sec66, stronger effect = lower value 0.992 | locus YBR229C, strain ROT2, stronger effect = lower value 0.98 | locus YBR231C, strain swc5, stronger effect = lower value 0.992 | locus YBR279W, strain paf1, stronger effect = lower value 0.939 | locus YCL029C, strain bik1, stronger effect = lower value 0.954 | locus YCR088W, strain abp1, stronger effect = lower value 0.929 | locus YDL005C, strain med2, stronger effect = lower value 0.996 | locus YDL035C, strain GPR1, stronger effect = lower value 0.911 | locus YDL040C, strain nat1, stronger effect = lower value 0.99 | locus YDL074C, strain BRE1, stronger effect = lower value 0.788 | locus YDL101C, strain DUN1, stronger effect = lower value 0.947 | locus YDL185W, strain tfp1, stronger effect = lower value 0.954 | locus YDL192W, strain arf1, stronger effect = lower value 0.967 | locus YDR001C, strain nth1, stronger effect = lower value 0.959 | locus YDR069C, strain doa4, stronger effect = lower value 0.999 | locus YDR101C, strain arx1, stronger effect = lower value 0.937 | locus YDR137W, strain rgp1, stronger effect = lower value 0.958 | locus YDR162C, strain NBP2, stronger effect = lower value 0.943 | locus YDR297W, strain sur2, stronger effect = lower value 0.977 | locus YDR318W, strain mcm21, stronger effect = lower value 0.93 | locus YDR334W, strain swr1, stronger effect = lower value 0.962 | locus YDR335W, strain msn5, stronger effect = lower value 0.977 | locus YDR388W, stronger effect = lower value 0.944 | locus YEL003W, strain gim4, stronger effect = lower value 0.978 | locus YEL037C, strain rad23, stronger effect = lower value 0.968 | locus YEL061C, strain CIN8 (second series), stronger effect = lower value 0.971 | locus YEL061C, strain CIN8, stronger effect = lower value 0.98 | locus YER015W, strain faa2, stronger effect = lower value 0.934 | locus YER016W, strain bim1, stronger effect = lower value 0.933 | locus YER110C, stronger effect = lower value 0.951 | locus YER111C, strain swi4, stronger effect = lower value 0.991 | locus YER155C, strain BEM2, stronger effect = lower value 0.945 | locus YFR010W, strain ubp6, stronger effect = lower value 0.944 | locus YGL078C, strain dbp3, stronger effect = lower value 0.97 | locus YGL086W, strain mad1, stronger effect = lower value 0.935 | locus YGL167C, strain pmr1, stronger effect = lower value 1.01 | locus YGL173C, strain kem1, stronger effect = lower value 0.959 | locus YGL227W, strain vid30, stronger effect = lower value 0.959 | locus YGL248W, strain PDE1, stronger effect = lower value 0.904 | locus YHR013C, strain ard1, stronger effect = lower value 0.915 | locus YHR027C, strain rpn1, stronger effect = lower value 0.945 | locus YHR030C, strain SLT2, stronger effect = lower value 0.968 and 0.921 | locus YHR079C, strain IRE1 (second series), stronger effect = lower value 0.927 | locus YHR079C, strain IRE1, stronger effect = lower value 0.904 | locus YHR094C, strain hxt1, stronger effect = lower value 0.954 | locus YHR129C, strain ARP1, stronger effect = lower value 0.948 | locus YHR200W, strain rpn10, stronger effect = lower value 0.934 | locus YIL066C, strain RNR3, stronger effect = lower value 0.89 | locus YIL073C, strain SPO22, stronger effect = lower value 0.854 | locus YIL125W, strain kgd1, stronger effect = lower value 0.95 | locus YIR030C, strain dcg1, stronger effect = lower value 0.933 | locus YJL092W, strain hpr5, stronger effect = lower value 0.946 | locus YJL095W, strain BCK1 (second series), stronger effect = lower value 0.96 | locus YJL115W, strain asf1, stronger effect = lower value 0.989 | locus YJL129C, strain trk1, stronger effect = lower value 0.974 | locus YJL134W, strain LCB3, stronger effect = lower value 0.985 | locus YJL154C, strain vps35, stronger effect = lower value 0.985 | locus YJL166W, strain qcr8, stronger effect = lower value 0.952 | locus YJL168C, strain set2, stronger effect = lower value 0.958 | locus YJL187C, strain SWE1 (second series), stronger effect = lower value 0.93 | locus YJL187C, strain SWE1, stronger effect = lower value 0.985
